Screening data deposited in PubChem BioAssay by Broad Institute.
ALR H2O2 inh: inhibitors of human ALR sulfhydryl oxidase, primary screen, biochemical, H2O2 detection, HRP-luminol luminescence, single point; FAD-linked sulfhydryl oxidase ALR (Homo sapiens), P55789; purified ALR, DTT oxidation; inhibition, % (no concentration beside the values); actives 3.8% (n = 290,000); AID 485317, 2010;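 active = mean replicate inhibition above about 79%, with every replicate also reaching it, limit read from the data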
Target sequence (P55789 whole entry, looked up): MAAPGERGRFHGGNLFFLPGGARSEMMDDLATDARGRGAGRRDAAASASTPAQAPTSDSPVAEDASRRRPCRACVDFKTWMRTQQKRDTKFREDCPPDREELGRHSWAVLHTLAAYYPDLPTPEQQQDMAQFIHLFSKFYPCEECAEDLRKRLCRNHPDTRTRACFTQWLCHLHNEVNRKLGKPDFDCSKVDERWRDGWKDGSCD
NSD2 inh: NSD2 histone methyltransferase inhibitors, primary screen, biochemical, AlphaScreen, single concentration, set 2 | NSD2 peptide methylation, 120 min | AID 743445, 2014 | inhibition, % at 12.5 µM | actives 0.54% (n = 310,000); in the data active = inhibition above about 50%
Casp6 inh: human caspase-6 inhibitors, primary screen, biochemical, VEID-R110 fluorescence, single point, set 2. P55212. AID 686996, 2013. purified caspase-6, Z-VEID-R110 cleavage fluorescence. inhibition, % at 12.5 µM. actives 0.53% (n = 350,000);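 active = mean inhibition across replicates at least about 35%, with every replicate also reaching that limit, limit read from the data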;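 note: 0% = median of neutral control wells and 100% = no fluorescence left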
Target sequence (P55212 24-179 limits assumed): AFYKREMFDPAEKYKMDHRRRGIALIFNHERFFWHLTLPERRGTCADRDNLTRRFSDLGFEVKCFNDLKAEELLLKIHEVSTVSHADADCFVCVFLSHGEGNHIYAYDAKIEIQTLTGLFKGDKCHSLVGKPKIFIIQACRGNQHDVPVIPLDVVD
Target sequence (P55212 194-293 limits assumed): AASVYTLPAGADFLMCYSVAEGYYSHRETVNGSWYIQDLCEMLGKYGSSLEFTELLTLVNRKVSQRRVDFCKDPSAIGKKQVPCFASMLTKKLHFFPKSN
PglD DTNB: C. jejuni PglD acetyltransferase inhibitors, primary screen, biochemical, DTNB colorimetric, single point; UDP-N-acetylbacillosamine N-acetyltransferase PglD (Campylobacter jejuni); actives 0.098% (n = 360,000); purified PglD enzyme, DTNB colorimetric CoA detection; inhibition, % at 12.5 µM; in the data active = inhibition above about 16%, passing the limit was not always enough
F508del corr: F508del CFTR correction, initial screen, CFBE line, single point. CFBE cells, YFP halide quenching; stimulated with forskolin plus potentiator P3; % fluorescence drop versus neutral controls. activity (quench increase), % at 7.58 µM. actives 0.36% (n = 350,000). AID 720511, 2013;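 active = mean added fluorescence quench of at least 8% versus neutral control, with both replicates also reaching 8%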;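 note: cells transiently co-express mutant CFTR-F508del with the halide-sensitive YFP; corrector assay measuring rescue of mutant channel to the surface after 24 h compound exposure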
Env fusion inh: inhibitors of HIV-1 Env-driven cell-cell fusion, primary screen, HeLa-JRFL effector, CEM21 target cells, luciferase; inhibition, % at 12.3 µM; actives 1.1% (n = 360,000); AID 651610, 2012;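 active = mean replicate inhibition score of at least 50 and every replicate individually at or above 50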;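 note: 0% = plate neutral controls and 100% = maraviroc near 300 nM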
The depositor's hits bear a star; / = no result shown; [ ] = dose if it differs, or a comment. In the library only some 4.1% were active in any assay of this set; here they are far more common.

SMILES | ALR H2O2 inh | NSD2 inh | Casp6 inh | PglD DTNB | F508del corr | Env fusion inh
CCC(=O)Oc1ccc(C/C(=N\O)c2ccc(O)cc2O)o1 | 97.9* | / | 31.1 | 2.7 | / | 13.0
CCC(=O)Nc1ccc2c(c1)C(=O)N(C)C[C@H](OC)[C@@H](C)CN(C(=O)CC1CC1)[C@H](C)CO2 | / | / | / | 6.8 | 1.8 | /
COc1ccc2c(c1OC)C(=O)OC2CC(=O)c1ccc(O)c(O)c1 (stereo unspecified) | 99.1* | 5.5 | / | 5.6 | / | 7.4
CNc1ccccc1C(C)(C)c1cc(-c2ccc(F)cc2)no1 | 0.1 | -1.4 | / | -2.8 | / | 65.6*
O=C(CCc1ccncc1)N1CCCC(Nc2ccc(F)c(F)c2)C1 (stereo unspecified) | 94.9* | 2.8 | -1.0 | 1.4 | -1.4 | 8.6
CCCNC(=O)N1C[C@@H](C)[C@H](OC)CN(C)C(=O)c2ccc(NC(C)=O)cc2OC[C@H]1C | / | / | -0.6 | / | 0.2 | /
CN(C)C(=O)C[C@@H]1C[C@@H]2c3cc(NC(=O)Nc4ccc(C(F)(F)F)cc4)ccc3O[C@@H]2[C@H](CO)O1 | / | / | 0.6 | 3.5 | -1.7 | /
CC[C@@]12C(=O)N(c3cccc(Br)c3)C(=O)N1[C@H](c1ccc(OC)cc1)[C@@H]1C(=O)N(C(C)(C)C)C(=O)[C@@H]12 | -2.2 | / | -1.2 | -3.0 | 1.4 | 95.5*
CCOC(=O)c1ccc(NC(=O)CCc2nc(-c3ccc(Cl)cc3)no2)cc1 | -5.8 | -1.6 | / | -1.7 | / | 58.8*
CO[C@@H](CN(C)C(=O)c1cnccn1)[C@H](C)CN([C@H](C)CO)S(=O)(=O)c1ccc(F)cc1 | / | / | -1.8 | -3.0 | 0.9 | /
O=C(CSc1ncnc2ccccc12)c1ccc2c(c1)OCCO2 | 98.9* | -1.7 | 2.5 | 0.6 | 2.7 | /
O=C(CCn1cnc(-c2ccccc2)c1-c1ccccc1)N/N=C/c1ccc(O)cc1 | 89.2* | 3.1 | 2.7 | 3.5 | -0.5 | 27.8
COc1cccc(S(=O)(=O)N2CCC3(CC2)CN(C(=O)Nc2cccc(F)c2)[C@H](CO)c2[nH]c4cc(OC)ccc4c23)c1 | / | / | -0.2 | / | -1.8 | 21.7[16.7 µM]
COC(=O)[C@H]1[C@H](CO)[C@H]2Cn3c(cccc3=O)[C@H]2N1CC1CCCCC1 | / | / | 2.9 | 0.6 | -1.9 | /
Cc1cccnc1NC(=O)CSc1ccc2c(c1)OCCO2 | / | -0.8 | 1.9 | -1.8 | -0.7 | -6.6
CCC(C(=O)Nc1ccccc1N1CCCC1)c1ccccc1 (stereo unspecified) | 97.9* | / | 0.3 | 3.5 | 2.7 | 2.4
O=C(C[C@@H]1CC[C@@H]2[C@H](COC[C@H](O)CN2S(=O)(=O)c2ccccc2)O1)NCCN1CCCC1 | / | / | -1.8 | / | 6.1 | /
CC(=O)N1CCc2c(sc(NC(=O)C3CCCCC3)c2C(N)=O)C1 | / | / | 74.9* | 1.0 | 2.9 | 7.0
C[C@@H]1CCCCO[C@@H](CN(C)C)[C@H](C)CN([C@H](C)CO)C(=O)c2cc(NC(=O)CCC(F)(F)F)ccc2O1 | / | / | -1.1 | -0.4 | -1.5 | 8.9[16.7 µM]
Cc1nnc(Nc2ccc(O)cc2)[nH]c1=O | 98.7* | 0.4 | 12.5 | 0.8 | 1.4 | -25.8
O=C(C[C@H]1CC[C@H]2[C@@H](COC[C@@H](O)CN2C(=O)c2ccccc2F)O1)NCc1ccccc1 | / | / | -2.0 | 2.9 | 0.7 | /
CO[C@H]1CN(C)C(=O)c2cc(C#N)ccc2OC[C@H]2O[C@@H](CC[C@H]2OC)CCN(C)C(=O)[C@H]1C | / | / | 15.4 | -1.8 | -0.8 | 4.7[16.7 µM]
NS(=O)(=O)c1ccc(Sc2ccc3ccccc3c2)nc1 | 99.0* | -2.3 | -2.3 | -1.9 | 1.9 | 9.4
C[C@@H]1CN([C@H](C)CO)C(=O)c2cc(C#CCN(C)C)cnc2O[C@H]1CN(C)Cc1ccc2c(c1)OCO2 | / | / | -1.0 | -1.0 | 1.3 | -2.8[16.7 µM]
Cc1c(O)ccc2c(CN(C)Cc3ccccc3)cc(=O)oc12 | 85.8* | 6.2 | 7.1 | -6.5 | -1.9 | 27.6
SMILES | ALR H2O2 inh | NSD2 inh | Casp6 inh | PglD DTNB | F508del corr | Env fusion inh
CCCc1nc2oc3c(NCCOCCO)ncnc3c2c2c1COC(C)(C)C2 | 1.4 | 2.5 | / | 2.9 | / | -30.5
COc1cc(/C=N/Nc2nc3c(c(=O)n(C)c(=O)n3C)n2Cc2ccccc2)ccc1OC(=O)c1ccco1 | -7.9 | 2.5 | -1.0 | -8.1 | -1.2 | /
COc1ccc2c3c([nH]c2c1)[C@H](CO)N(Cc1ccncc1)CC31CCN(C(=O)Cc2ccncc2)CC1 | / | / | -5.8 | / | 2.9 | /
COc1ccc2c3c([nH]c2c1)[C@H](CO)N(C(=O)c1cccnc1)CC31CCN(C(=O)NC(C)C)CC1 | / | / | / | / | 1.7 | /
COc1ccc(C(CCNCc2ccc(N(C)C)cc2)c2ccccc2)cc1 (stereo unspecified) | 11.4 | 14.8 | 2.0 | 2.2 | -1.2 | 69.2*
O=C(CCn1c(=S)oc2ccccc21)N1CCN(c2ccc(F)cc2)CC1 | 32.6 | / | -2.1 | / | 2.7 | -104.9
COc1ccc(/C=N/Nc2nc(=O)[nH]nc2C)cc1OC | -17.8 | -4.2 | -35.8 | / | -0.4 | -9.6
CO[C@H]1CN(C)C(=O)c2ccc(NS(C)(=O)=O)cc2OC[C@H](C)NC[C@H]1C | / | / | -1.8 | 2.0 | -2.6 | /
COc1ccc(NC(=O)N(C)C[C@@H]2Oc3c(NC(=O)c4cc(C)nn4C)cccc3C(=O)N([C@@H](C)CO)C[C@H]2C)cc1 | / | / | 1.0 | 6.2 | -2.2 | 3.8[16.7 µM]
CCCN1CCCc2cc(CN(CCCN3CCOCC3)C(=O)Nc3ccc(OCC)cc3)ccc21 | 99.3* | 29.8 | / | 0.0 | / | 34.0
O=c1cc(CO)oc(CN2CCN(c3ccccc3)CC2)c1O | 98.1* | 19.5 | / | 3.1 | / | -29.2
CCN(CC)c1ccc2c(c1)CCCN2 | 96.5* | / | / | / | / | /
CO[C@H]1CN(C)C(=O)c2ccc(NC(=O)c3ccccc3F)cc2OC[C@@H](C)N(CC2CC2)C[C@@H]1C | / | / | -3.3 | 0.2 | 0.9 | -3.7[16.7 µM]
CCOc1ccc(Cn2c(C)nc([N+](=O)[O-])c2SCC(O)CCl)cc1[N+](=O)[O-] (stereo unspecified) | 0.5 | 2.0 | 0.6 | -3.6 | 0.9 | /
C/C=C/c1ccc([C@@H]2[C@H](CO)N(Cc3cccc(F)c3)C23CN(C(=O)CC)C3)cc1 | / | / | 4.2 | / | 1.1 | /
CCN(CC)S(=O)(=O)c1ccc(NC(=O)Nc2cccc(C(F)(F)F)c2)cc1 | -0.3 | / | / | -0.7 | / | 96.3*
COc1ccc(NC(=O)N2C[C@@H](O)COC[C@@H]3O[C@@H](CC(=O)N4CCN(C)CC4)CC[C@H]32)cc1 | / | / | 1.1 | 0.2 | -0.4 | /
CN(C(=S)NC(=O)C1CC1)c1ccc(O)cc1 | 96.7* | -6.2 | 4.0 | 2.4 | -4.8 | /
CCC(C)(C)C1CCc2c(sc(NC(=O)c3ccccc3C(=O)O)c2C#N)C1 (stereo unspecified) | 62.9 | 40.8 | 13.6 | / | 0.1 | 11.7
